{
  "source": "paper PMC4552634",
  "about": "“A New Set of Chemical Starting Points with Plasmodium falciparum Transmission-Blocking Potential for Antimalarial Drug Discovery” (PLoS ONE, 2015)",
  "note": "The campaign covered roughly 13,000 compounds. About 3,200 (25%) showed an effect of 50% or more. The list shows a part of the results.",
  "data": [
    {"system": "P. falciparum stage V gametocytes", "set-up": "BacTiter-Glo ATP luminescence viability of purified stage V gametocytes in 384-well plates, per cent inhibition versus DMSO", "conditions": "48 h, 5 µM; inhibitor", "units": {"% Inhibition": "%"}, "values": [
      {"compound": "O=C(Nc1ccc(Cl)c(Cl)c1)Nc1ccc2c(c1)CCNCC2", "note": "[TCMDC-133731]", "% Inhibition": 29.44},
      {"compound": "O=C(Cc1ccccc1)NC(c1ccccc1)c1ccc2cccnc2c1O", "note": "(centres unmarked) [TCMDC-124383]", "% Inhibition": 92.16},
      {"compound": "O=C(Nc1ccc(Cl)cc1C(=O)Nc1ccncc1)c1ccc(Cl)cc1Cl", "note": "[TCMDC-125853]", "% Inhibition": 59.79},
      {"compound": "COc1cc2c(cc1OCCN1CCC(N3CCCCC3)CC1)N(C(=O)/C=C/c1ccccc1OC(F)(F)F)CC2", "note": "[TCMDC-141018]", "% Inhibition": 57.17},
      {"compound": "O=C(/C=C/c1ccc(Cl)c(Cl)c1)NCCCCCN1CCC(c2cn[nH]c2-c2ccccc2)CC1", "note": "[TCMDC-139493]", "% Inhibition": -12.94},
      {"compound": "CCN1CCc2c1cc(C(=O)N[C@@H](Cc1ccccc1)[C@H](O)CNC(C)(C)c1cccc(C(F)(F)F)c1)cc2N1CCCCS1(=O)=O", "note": "[TCMDC-135451]", "% Inhibition": 62.24},
      {"compound": "O=S(=O)(NCCN1CCCC1)c1cccc(-c2cccc(CNCCc3cccs3)c2)c1", "note": "[TCMDC-132378]", "% Inhibition": 78.26},
      {"compound": "Cc1cccc(-c2ccc(NC(=O)Nc3ccc4nccc(N5CCN(C)CC5)c4c3)cc2C)n1", "note": "[TCMDC-139353]", "% Inhibition": 26.78},
      {"compound": "CC1(C)N=C(N)N=C(N)N1OCCCOc1ccccc1Cl", "note": "[TCMDC-131739]", "% Inhibition": -0.9938},
      {"compound": "CCOC(=O)c1ccc(NC(=O)Nc2ccc(-c3ccc(-c4nc5cccc(C)c5[nH]4)s3)cc2)cc1", "note": "[TCMDC-133259]", "% Inhibition": -10.61},
      {"compound": "OC(CN1CCN(Cc2ccccc2)CC1)Cn1c(-c2ccccc2)c(-c2ccccc2)c2ccccc21", "note": "(centres unmarked) [TCMDC-124021]", "% Inhibition": 9.388},
      {"compound": "CC1(C)N=C(N)N=C(N)N1OCCc1cccc2ccccc12", "note": "[TCMDC-131663]", "% Inhibition": 2.124},
      {"compound": "COCCN1CCC(N(CC2(O)CCN(c3ccc(C(F)(F)F)cc3)CC2)C(=O)Cn2c(SCc3cccc(F)c3F)cc(=O)c3ccccc32)CC1", "note": "[TCMDC-141629]", "% Inhibition": 101.7},
      {"compound": "COc1ccc(Nc2ncc3c(-c4cccc(NC(=O)Cc5cccc(F)c5)c4)c[nH]c3n2)cc1OC", "note": "[TCMDC-135251]", "% Inhibition": -27.44},
      {"compound": "COc1cc(NC(=O)c2ccc(-c3ccccc3)cc2)ccc1OCCCN1CCC(c2ccccc2)CC1", "note": "[TCMDC-141370]", "% Inhibition": -49.11},
      {"compound": "COc1cccc(C(=O)NC(NC(=S)Nc2ccc(OC)cc2[N+](=O)[O-])C(Cl)(Cl)Cl)c1", "note": "(stereo not drawn) [TCMDC-124141]", "% Inhibition": 23.91},
      {"compound": "CCCC(C(CC1CCC(C)CC1)C(=O)NC(CCCNc1ncccn1)C(=O)Nc1nccs1)N(O)C=O", "note": "(stereo not drawn) [TCMDC-138160]", "% Inhibition": 11.06},
      {"compound": "Cc1cc(N[C@@H](CC(C)C)C(=O)Nc2ccccc2)nc(NCCc2ccccc2)n1", "note": "[TCMDC-134780]", "% Inhibition": 99.12},
      {"compound": "Cc1cccc2[nH]c(-c3cccc(-c4cccc(NC(=O)Nc5ccsc5)c4)c3)nc12", "note": "[TCMDC-133213]", "% Inhibition": -5.013},
      {"compound": "CCc1ccccc1NC(=O)CN1CCN(c2ncnc3scc(-c4ccc(F)cc4)c23)CC1", "note": "[TCMDC-125248]", "% Inhibition": -17.47},
      {"compound": "Cc1[nH]c(C)c(-c2ccc(Oc3ccc(Cl)cc3)c(Cl)c2)c(=O)c1Br", "note": "[TCMDC-137409]", "% Inhibition": 21.95},
      {"compound": "N#Cc1cccc(NC(=O)Nc2ccc(CC(=O)N3CCc4cc(Cl)c(N5CCN(C/C=C/c6ccccc6)CC5)cc43)cc2)c1", "note": "[TCMDC-139476]", "% Inhibition": 12.28},
      {"compound": "COc1ccc(NC(=O)N2CCCN(CCCCCNC(=O)/C=C/c3ccc(C(F)(F)F)cc3)CC2)cc1Cl", "note": "[TCMDC-136109]", "% Inhibition": -28.75},
      {"compound": "Cc1cc(N[C@@H](Cc2ccccc2)C(=O)NCCOc2ccccc2)nc(NCc2ccccc2C)n1", "note": "[TCMDC-134906]", "% Inhibition": -0.6796},
      {"compound": "O=C(Nc1cccc(-c2cccc(-c3nc4ccc(C(F)(F)F)cc4[nH]3)c2)c1)c1ccncc1", "note": "[TCMDC-136963]", "% Inhibition": -4.28},
      {"compound": "Cc1nc(-c2cccc(Nc3nccc(NCC(O)c4ccccc4)n3)c2)cs1", "note": "(centres unmarked) [TCMDC-136565]", "% Inhibition": 4.289},
      {"compound": "COC(=O)CCCOc1cc(Cc2cnc(N)nc2N)cc(OC)c1OC", "note": "[TCMDC-137557]", "% Inhibition": 8.428},
      {"compound": "CCOc1ccc2nc(C)cc(NN=Cc3ccccc3[N+](=O)[O-])c2c1", "note": "[TCMDC-142048]", "% Inhibition": 91.47},
      {"compound": "O=C(NCC1CCC(CNCCCc2ccccc2)CC1)c1cc(Cl)cc(Cl)c1", "note": "(centres unmarked) [TCMDC-140679]", "% Inhibition": -14.35},
      {"compound": "COc1ccc(NC(=O)/C=C/c2ccccc2Cl)cc1OCCN1CCC(NC2CC2)CC1", "note": "[TCMDC-140756]", "% Inhibition": -32.57},
      {"compound": "O=C(Nc1cccnc1)c1cc(C(=O)Nc2cccnc2)cc([N+](=O)[O-])c1", "note": "[TCMDC-125067]", "% Inhibition": -34.07},
      {"compound": "COc1ccc2nccc(NCC3(O)CCC(NCc4ccc5c(n4)NC(=O)CS5)CC3)c2n1", "note": "(centres unmarked) [TCMDC-134313]", "% Inhibition": 46.62},
      {"compound": "CC(C)COc1ccc(Cl)cc1Cc1nc(-c2nc3ccc(CN4CCCC4)cc3[nH]2)co1", "note": "[TCMDC-136810]", "% Inhibition": -7.137},
      {"compound": "CC(Cc1ccc(SCCSc2ccccc2)cc1)NCC(O)c1cccc(Cl)c1", "note": "(centres unmarked) [TCMDC-131515]", "% Inhibition": 37.98},
      {"compound": "COc1ccc(-c2nc(NCc3ccccc3)c3cc(OC)c(OC)cc3n2)cc1", "note": "[TCMDC-132018]", "% Inhibition": 17.4},
      {"compound": "O=C(NC1CC1)c1ccc(Cn2c(SCc3cccc(Cl)c3)nc3ccccc3c2=O)cc1", "note": "[TCMDC-123576]", "% Inhibition": 23.52},
      {"compound": "COc1ccc(Nc2nc(N)c3cc(OC)c(OC)cc3n2)cc1OC.Cl", "note": "[TCMDC-131881]", "% Inhibition": -0.9625},
      {"compound": "O=C(Cc1cccc(Cl)c1)Nc1cccc(-c2c[nH]c3nc(Nc4cccc(OCc5ccccc5)c4)ncc23)c1", "note": "[TCMDC-134680]", "% Inhibition": -43.48},
      {"compound": "CC(C)c1ccc(CN2CCCCC(NC(=O)c3cc(-c4cccc(F)c4)cs3)C2)cc1", "note": "(stereo not drawn) [TCMDC-134463]", "% Inhibition": -60.78},
      {"compound": "NC(=O)COc1c(C2CCN(CCN3CCC(CNC(=O)c4ccc(-c5ccc(C(F)(F)F)cc5)cc4)CC3)CC2)ccc2c1CCCC2", "note": "[TCMDC-134308]", "% Inhibition": 93.17},
      {"compound": "CN1CCN(CCCN(C(=O)Nc2cc(C(F)(F)F)cc(C(F)(F)F)c2)c2ccccc2Cc2ccccc2)CC1", "note": "[TCMDC-136454]", "% Inhibition": -18.83},
      {"compound": "COc1ccc(CC2(c3ccc(F)cc3)N=C(N)N(CCCc3ccc4c(c3)OCO4)C2=O)cc1", "note": "(centres unmarked) [TCMDC-136540]", "% Inhibition": -15.69},
      {"compound": "Cc1ccc(Oc2ncccc2C(=O)Nc2cccc3cccnc23)c(C)c1", "note": "[TCMDC-125499]", "% Inhibition": -13.13},
      {"compound": "Cc1cc(C)n(-c2nc(Nc3cccc(C(F)(F)F)c3)nc(-n3nc(C)cc3C)n2)n1", "note": "[TCMDC-125770]", "% Inhibition": 16.09},
      {"compound": "CC/N=C(/NCCCCCCN/C(=N/CC)NCc1ccccc1)NCc1ccccc1", "note": "[TCMDC-137726]", "% Inhibition": -33.37},
      {"compound": "CC(C)N1CCN(C(CN2CCN(CCCOc3cccc(-c4ccccc4)c3)CC2)c2ccc(F)cc2)CC1", "note": "(stereo not drawn) [TCMDC-135498]", "% Inhibition": 62.15},
      {"compound": "CC(NCC(O)Cn1c2ccccc2c2ccccc21)c1ccccc1", "note": "(centres unmarked) [TCMDC-124073]", "% Inhibition": 13.55},
      {"compound": "COc1ccc(C2CC(=O)C3=C(C2)NC(C)=C(C(=O)OC2CCCC2)C3c2ccc(O)cc2)cc1OC", "note": "(centres unmarked) [TCMDC-125626]", "% Inhibition": 11.61},
      {"compound": "CCN(CC)CCNC(=O)c1ccc(NC(=O)c2cn(-c3ccccc3)nc2-c2cccs2)cc1", "note": "[TCMDC-124032]", "% Inhibition": 29.35},
      {"compound": "CC(Cc1ccc(NC(=O)c2ccc(CC(C)NCc3ccc(Cl)c(Cl)c3)cc2)cc1)NCCc1cccc(Cl)c1", "note": "(centres unmarked) [TCMDC-139806]", "% Inhibition": 8.931},
      {"compound": "Cc1ccnc(NC(c2ccc(Cl)c([N+](=O)[O-])c2)c2ccc3cccnc3c2O)c1", "note": "(centres unmarked) [TCMDC-123691]", "% Inhibition": 121},
      {"compound": "COc1ccc(-c2cccc(NC(=O)c3cccc(C#N)c3)c2)cc1CN1CCN(C)CC1", "note": "[TCMDC-132624]", "% Inhibition": 71.95},
      {"compound": "Cc1cc(C(F)(F)F)n2nc(C(=O)N(C)Cc3cncn3Cc3ccc(F)cc3)cc2n1", "note": "[TCMDC-132466]", "% Inhibition": 29.43},
      {"compound": "c1cc(-c2cc3ccc(C4=NCCN4)cc3[nH]2)ccc1C1=NCCN1", "note": "[TCMDC-137748]", "% Inhibition": 20.42},
      {"compound": "CC(=O)N[C@@H]1c2cc(C(C)=O)ccc2OC(C)(C)[C@@H]1O", "note": "[TCMDC-139001]", "% Inhibition": 15.15},
      {"compound": "Fc1ccc2nc(-c3cccc(-c4ccc(CNCCc5ccncc5)cc4)c3)[nH]c2c1", "note": "[TCMDC-132854]", "% Inhibition": 81.48},
      {"compound": "O=c1cc(NCCCNCc2cccc(OC(F)(F)F)c2)[nH]c2ccccc12", "note": "[TCMDC-139418]", "% Inhibition": 80.26},
      {"compound": "Fc1ccc(CN2CCN(c3ncnc4cc(-c5ccccc5)sc34)CC2)cc1", "note": "[TCMDC-132385]", "% Inhibition": -47.67},
      {"compound": "Oc1ccc2nc(NCCCc3ccccc3)nc(NCCc3ccccc3)c2c1", "note": "[TCMDC-138406]", "% Inhibition": 91.92}
    ]}
  ]
}
